# According to PubChem BioAssay (NCATS):
# Results filed as inconclusive are left out. Entries that show only a call come without a potency. Active and inactive are the calls of the source. Unless noted, calls follow the shape of the dose curve; as a rule, active = well fitted curve in the direction sought with a large enough effect; inconclusive = small, poorly fitted or top-dose-only effect, or another doubt; inactive = no such curve, though single readings can be large; an effect the other way counts as inactive or inconclusive.
# Tests used:
# [1] = Cytotoxicity counterscreen for NFkB agonists and antagonists (AID 624476); also: potency is read from the fitted curve at half-maximal effect
# [2] = qHTS Assay for Identification of Small Molecule Agonists for NFkB Signaling Pathway. (AID 624478);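 also: compounds tested together with TNF alpha at its EC50 of 10 pM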
# Method in brief: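 Assay medium contained 0.5% FBS and 10 mM HEPES pH 7.3. Compounds were added together with TNF alpha (10 pM final), incubated 5 h at 37 C, and the beta-lactamase signal was measured fluorometrically.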
# [3] = qHTS Assay for Identification of Small Molecule Antagonists for NFkB Signaling Pathway. (AID 624479; calls by dose curve;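 also: pathway stimulated with TNF alpha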; also: potency is read from the fitted curve at half-maximal effect)
# [4] = Cell Proliferation Assay against the TMD8 Cell Line (AID 651645); settings: TMD8 DLBCL cell line proliferation/viability; at 46.1 µM (top of the series) unless noted;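 also: cells exposed to compound for 48 h before reading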
# Method in brief: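 Cell viability of the ABC DLBCL line TMD8 is measured by CellTiter-Glo luminescence following a 48-hour incubation with compound. Percent activity uses DMSO as 100% and 9.2 uM bortezomib (final) as 0%.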
# [5] = Cell Proliferation Assay against the HBL1 Cell Line (AID 651646); settings: HBL1 DLBCL cells; at 46.1 µM (top of the series) unless noted;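 also: cells exposed to compound for 48 h before reading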
# Method in brief: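 HBL1, 500 cells/well, RPMI no phenol red + 5% FBS; cpd pinned, 48 h 37C/5% CO2; CellTiter-Glo, 15 min RT, luminescence. % activity: DMSO = 100%, bortezomib 9.2 uM final = 0%.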
# [6] = Cell Proliferation Assay against the TMD8 Cell Line (Caspase readout at 8 hrs) (AID 651713)
# Method in brief: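 Luminescent caspase 3/7 assay; TMD8 cells, 8 h treatment at 37C, 5% CO2. Normalisation: DMSO 0%, 9.2 uM bortezomib 100%.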
# [7] = Cell Proliferation Assay against the TMD8 Cell Line (Caspase readout at 16 hrs) (AID 651712); also: potency is read from the fitted curve at half-maximal effect
# Method in brief: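 Caspase-Glo luminescence after 16 h compound exposure of TMD8 cells, 37 °C, 5% CO2. Medium: RPMI without phenol red, 5% FBS. Normalisation: DMSO = 0%, bortezomib 9.2 uM final = 100%.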
Compound,Potency [1],outcome [2],Potency [3],viability (% of control) [4] [%],"viability, percent of control [5] [%]",Potency [6],Potency [7]
CCc1ccc(CCOc2ccc(CC3SC(=O)NC3=O)cc2)nc1 (centres undefined),inactive,inactive,16.8 µM (active),79.6,77.7,inactive,
O=c1ncn2nc(Sc3ccc(F)cc3F)ccc2c1-c1c(Cl)cccc1Cl,inactive,inactive,inactive,65.5,62.3,inactive,
O=S(=O)(N=Cc1c(O)ccc2ccccc12)c1cccs1,inactive,inactive,inactive,49.7,72.6,inactive,
Fc1ccc(Cl)cc1-c1nc(Nc2ccncc2)c2nccnc2n1,inactive,inactive,inactive,98.1,93.2,inactive,inactive
CCn1c(-c2nonc2N)nc2cnc(Oc3cccc(NC(=O)c4ccc(OCCN5CCOCC5)cc4)c3)cc21,inactive,inactive,4.73 µM (active),19.6,36.3,inactive,
OCCn1cc(-c2cnc3nnn(Cc4ccc5ncccc5c4)c3n2)cn1,inactive,inactive,inactive,75.8,79.7,inactive,inactive
Cc1cnc(Nc2ccc(OCCN3CCCC3)cc2)nc1Nc1cccc(S(=O)(=O)NC(C)(C)C)c1,inactive,inactive,inactive,90.7,65.3,inactive,inactive
Cn1cc(-c2ccc3nnc(C(F)(F)c4ccc5ncccc5c4)n3n2)cn1,inactive,inactive,inactive,76.9,86.8,inactive,inactive
CCc1cc(Nc2nccc(-c3c(-c4ccc(OC)c(C(=O)Nc5c(F)cccc5F)c4)nc4ccccn34)n2)c(OC)cc1N1CCC(N2CCN(S(C)(=O)=O)CC2)CC1,inactive,inactive,inactive,78.7,87.3,inactive,inactive
Oc1cccc(-c2nc(N3CCOCC3)c3oc4ncccc4c3n2)c1,0.0833 µM (active),inactive,,16.2,42.6,,
CC(=O)NC(C)c1ccc(Oc2ccc(OC(C)C)cc2)cc1 (centres undefined),inactive,inactive,inactive,,62.8,inactive,inactive
O=C(c1cc(Cc2n[nH]c(=O)c3ccccc23)ccc1F)N1CCN(C(=O)C2CC2)CC1,inactive,inactive,inactive,58.9,64.8,inactive,
C[C@]12CC[C@H](O)CC1=CC[C@@H]1[C@H]2CC[C@]2(C)C(c3cccnc3)=CC[C@H]12,inactive,inactive,inactive,29.5,52.7,inactive,
CCN(CCCO)CCCOc1ccc2c(Nc3cc(CC(=O)Nc4cccc(F)c4)[nH]n3)ncnc2c1,inactive,inactive,inactive,42.6,67.6,inactive,inactive
CCCS(=O)(=O)Nc1ccc(F)c(C(=O)c2c[nH]c3ncc(-c4ccc(Cl)cc4)cc23)c1F,20.9 µM (active),inactive,16.8 µM (active),41.4,4.32,inactive,
Nc1nc2[nH]cc(CCc3ccc(C(=O)N[C@@H](CCC(=O)O)C(=O)O)cc3)c2c(=O)[nH]1,inactive,inactive,inactive,40,74.6,inactive,inactive
NC(=O)c1ccc(I)c([N+](=O)[O-])c1,inactive,inactive,inactive,92.9,76.7,inactive,inactive
CC1(C)Cc2c(-c3ccccc3)c(-c3ccc(Cl)cc3)c(CC(=O)O)n2C1,20.9 µM (active),inactive,21.1 µM (active),,35.6,,
CCCc1nc2c(C)cc(-c3nc4ccccc4n3C)cc2n1Cc1ccc(-c2ccccc2C(=O)O)cc1,inactive,inactive,inactive,71.5,70.6,inactive,inactive
O=C1[C@H](Cc2ccc(O)cc2)N2C(=O)CCN(C(=O)NCc3ccccc3)[C@H]2CN1Cc1cccc2ccccc12,inactive,inactive,inactive,27.3,32.2,inactive,23.5 µM (active)
Cc1cc(Nc2nc(N[C@@H](C)c3ncc(F)cn3)ncc2Cl)n[nH]1,inactive,inactive,inactive,105,138,inactive,inactive
COc1ccc(-c2ccc3c(N4CCOCC4)nc(N4C[C@@H](C)O[C@@H](C)C4)nc3n2)cc1CO,inactive,inactive,inactive,29.5,57.7,inactive,
CCOC(=O)N[C@@H]1CC[C@@H]2[C@@H](C1)C[C@H]1C(=O)O[C@H](C)[C@H]1[C@@H]2C=Cc1ccc(-c2cccc(F)c2)cn1,inactive,inactive,inactive,42.8,,inactive,
